± gives the standard deviation of the averaged measurements. Targets with the largest changes are over-represented here; the source holds about 5,400 in all.
Compound: Nc1nc2c(ncn2[C@@H]2O[C@H](COP(=O)(O)OP(=O)(O)OP(=O)(O)O)[C@@H](O)[C@H]2O)c(=O)[nH]1 [guanosine triphosphate]
Experiment: NP40-soluble protein abundance relative to vehicle (solubility fold change) (ratio); higher = more soluble protein in presence of GTP
Procedure, shortened: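 Across three independent experiments, values are fold changes against the detergent-processed vehicle for each replicate, based on vsn-normalised intensities. The samples were Jurkat crude lysate treated with eight concentrations (0.1 to 10 mM) for 10 min at room temperature and then 3 min at 37 °C. Lysate was solubilised with 0.8% NP40 and benzonase, ultracentrifuged, and the supernatant analysed by TMT-labelled LC-MS/MS.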

Sequence of UniProt O43324 (O43324 whole entry): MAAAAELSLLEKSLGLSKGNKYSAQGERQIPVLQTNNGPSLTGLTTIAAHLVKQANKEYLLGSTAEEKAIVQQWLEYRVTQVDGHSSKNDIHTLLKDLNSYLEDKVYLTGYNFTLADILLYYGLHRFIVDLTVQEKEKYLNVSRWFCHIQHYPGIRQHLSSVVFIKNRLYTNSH
Sequence of UniProt O15042 (O15042 whole entry, one chain of several): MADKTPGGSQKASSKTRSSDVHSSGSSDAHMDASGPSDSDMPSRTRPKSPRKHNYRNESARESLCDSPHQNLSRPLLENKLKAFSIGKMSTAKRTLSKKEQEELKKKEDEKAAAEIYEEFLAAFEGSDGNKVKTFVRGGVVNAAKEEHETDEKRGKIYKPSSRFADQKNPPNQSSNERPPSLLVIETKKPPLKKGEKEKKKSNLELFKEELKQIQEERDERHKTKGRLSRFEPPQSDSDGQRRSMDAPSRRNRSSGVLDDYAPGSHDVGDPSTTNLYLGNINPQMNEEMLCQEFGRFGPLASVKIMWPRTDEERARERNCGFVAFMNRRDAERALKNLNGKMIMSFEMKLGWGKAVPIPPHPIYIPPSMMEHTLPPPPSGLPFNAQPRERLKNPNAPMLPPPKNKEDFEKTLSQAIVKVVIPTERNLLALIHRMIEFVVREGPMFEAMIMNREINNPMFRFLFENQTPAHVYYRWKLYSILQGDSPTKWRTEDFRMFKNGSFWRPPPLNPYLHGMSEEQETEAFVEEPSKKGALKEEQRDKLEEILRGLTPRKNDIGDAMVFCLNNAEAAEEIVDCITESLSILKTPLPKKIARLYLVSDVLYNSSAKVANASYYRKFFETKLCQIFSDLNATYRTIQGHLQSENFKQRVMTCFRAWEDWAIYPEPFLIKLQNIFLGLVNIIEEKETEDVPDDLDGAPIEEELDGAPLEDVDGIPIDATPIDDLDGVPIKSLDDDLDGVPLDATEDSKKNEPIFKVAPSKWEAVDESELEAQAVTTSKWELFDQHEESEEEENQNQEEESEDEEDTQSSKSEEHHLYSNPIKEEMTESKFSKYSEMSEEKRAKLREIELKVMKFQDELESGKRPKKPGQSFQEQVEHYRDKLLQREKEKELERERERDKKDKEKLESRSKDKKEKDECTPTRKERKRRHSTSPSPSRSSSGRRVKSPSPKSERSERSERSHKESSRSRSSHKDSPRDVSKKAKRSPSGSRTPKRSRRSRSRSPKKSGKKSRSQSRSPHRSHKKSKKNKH
Sequence of UniProt P41091 (P41091 whole entry): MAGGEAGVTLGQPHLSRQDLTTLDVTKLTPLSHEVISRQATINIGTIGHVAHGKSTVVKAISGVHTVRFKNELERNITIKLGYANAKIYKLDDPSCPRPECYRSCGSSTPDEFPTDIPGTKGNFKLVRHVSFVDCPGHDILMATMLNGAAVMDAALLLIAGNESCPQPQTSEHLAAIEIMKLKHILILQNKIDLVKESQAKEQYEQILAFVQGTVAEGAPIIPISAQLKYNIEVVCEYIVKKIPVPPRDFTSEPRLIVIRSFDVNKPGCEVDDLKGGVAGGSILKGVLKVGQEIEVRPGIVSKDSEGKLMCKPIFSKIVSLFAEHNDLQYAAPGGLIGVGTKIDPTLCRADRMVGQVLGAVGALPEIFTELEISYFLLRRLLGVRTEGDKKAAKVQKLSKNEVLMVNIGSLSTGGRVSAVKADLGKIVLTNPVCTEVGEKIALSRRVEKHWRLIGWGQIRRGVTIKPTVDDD
Sequence of UniProt P35606 (P35606 whole entry): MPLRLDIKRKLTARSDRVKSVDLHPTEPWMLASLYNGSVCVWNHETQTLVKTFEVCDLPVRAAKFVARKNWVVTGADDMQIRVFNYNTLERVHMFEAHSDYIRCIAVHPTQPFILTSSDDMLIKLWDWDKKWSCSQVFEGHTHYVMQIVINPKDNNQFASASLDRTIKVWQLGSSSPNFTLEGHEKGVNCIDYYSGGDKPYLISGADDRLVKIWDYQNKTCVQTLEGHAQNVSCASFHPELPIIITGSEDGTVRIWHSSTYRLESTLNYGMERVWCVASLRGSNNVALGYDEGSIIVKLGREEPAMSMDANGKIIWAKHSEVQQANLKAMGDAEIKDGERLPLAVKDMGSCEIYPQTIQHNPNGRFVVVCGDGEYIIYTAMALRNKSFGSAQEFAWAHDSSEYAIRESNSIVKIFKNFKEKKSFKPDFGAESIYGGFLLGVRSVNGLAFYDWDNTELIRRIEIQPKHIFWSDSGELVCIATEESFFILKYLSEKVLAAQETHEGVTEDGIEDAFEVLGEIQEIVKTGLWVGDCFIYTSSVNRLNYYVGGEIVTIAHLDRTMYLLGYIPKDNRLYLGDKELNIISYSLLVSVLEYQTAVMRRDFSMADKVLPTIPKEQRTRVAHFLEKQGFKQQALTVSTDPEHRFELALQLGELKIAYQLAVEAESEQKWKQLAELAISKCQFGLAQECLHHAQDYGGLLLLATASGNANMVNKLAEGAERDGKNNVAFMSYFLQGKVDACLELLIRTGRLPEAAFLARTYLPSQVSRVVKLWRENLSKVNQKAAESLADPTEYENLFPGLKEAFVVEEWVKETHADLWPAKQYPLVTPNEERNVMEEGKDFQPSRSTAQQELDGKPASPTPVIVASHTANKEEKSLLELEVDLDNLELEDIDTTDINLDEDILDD
Sequence of UniProt O75937 (O75937 whole entry): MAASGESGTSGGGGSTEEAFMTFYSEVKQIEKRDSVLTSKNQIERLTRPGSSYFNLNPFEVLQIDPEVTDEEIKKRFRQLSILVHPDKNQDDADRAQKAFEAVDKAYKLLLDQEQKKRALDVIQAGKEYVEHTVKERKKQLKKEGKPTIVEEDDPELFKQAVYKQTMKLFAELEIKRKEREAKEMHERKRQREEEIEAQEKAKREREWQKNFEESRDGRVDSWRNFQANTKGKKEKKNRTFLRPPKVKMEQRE
Sequence of UniProt P38935 (P38935 whole entry): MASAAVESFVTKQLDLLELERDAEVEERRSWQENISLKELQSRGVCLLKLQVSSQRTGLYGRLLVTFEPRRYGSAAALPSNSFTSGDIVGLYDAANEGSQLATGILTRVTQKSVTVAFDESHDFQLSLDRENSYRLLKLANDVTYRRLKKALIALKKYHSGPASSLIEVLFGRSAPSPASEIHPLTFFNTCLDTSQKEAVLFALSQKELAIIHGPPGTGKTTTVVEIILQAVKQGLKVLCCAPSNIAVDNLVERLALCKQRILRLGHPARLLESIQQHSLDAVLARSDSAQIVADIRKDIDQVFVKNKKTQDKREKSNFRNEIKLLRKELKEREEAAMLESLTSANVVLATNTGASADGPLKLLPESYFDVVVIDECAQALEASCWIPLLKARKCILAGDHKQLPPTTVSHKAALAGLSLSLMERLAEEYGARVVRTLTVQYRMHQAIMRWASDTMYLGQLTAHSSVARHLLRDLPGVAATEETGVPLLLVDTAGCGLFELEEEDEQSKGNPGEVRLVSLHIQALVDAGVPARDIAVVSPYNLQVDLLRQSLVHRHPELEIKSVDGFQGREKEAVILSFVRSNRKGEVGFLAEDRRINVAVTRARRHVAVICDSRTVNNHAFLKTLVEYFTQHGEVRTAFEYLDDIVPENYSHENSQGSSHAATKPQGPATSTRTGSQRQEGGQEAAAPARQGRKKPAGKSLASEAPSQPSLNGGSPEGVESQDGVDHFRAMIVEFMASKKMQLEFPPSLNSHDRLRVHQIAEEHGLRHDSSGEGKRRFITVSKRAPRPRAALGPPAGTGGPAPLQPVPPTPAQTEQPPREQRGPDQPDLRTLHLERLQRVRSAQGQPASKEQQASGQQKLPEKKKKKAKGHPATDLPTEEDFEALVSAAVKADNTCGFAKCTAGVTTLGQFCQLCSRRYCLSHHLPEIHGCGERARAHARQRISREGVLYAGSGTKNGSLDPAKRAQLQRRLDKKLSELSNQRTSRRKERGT
Sequence of UniProt Q9Y421 (Q9Y421 whole entry, one chain of several): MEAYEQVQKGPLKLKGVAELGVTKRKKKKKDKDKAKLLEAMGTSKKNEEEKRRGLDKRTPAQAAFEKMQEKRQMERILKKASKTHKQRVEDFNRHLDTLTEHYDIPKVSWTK
Sequence of UniProt O96008 (O96008 whole entry): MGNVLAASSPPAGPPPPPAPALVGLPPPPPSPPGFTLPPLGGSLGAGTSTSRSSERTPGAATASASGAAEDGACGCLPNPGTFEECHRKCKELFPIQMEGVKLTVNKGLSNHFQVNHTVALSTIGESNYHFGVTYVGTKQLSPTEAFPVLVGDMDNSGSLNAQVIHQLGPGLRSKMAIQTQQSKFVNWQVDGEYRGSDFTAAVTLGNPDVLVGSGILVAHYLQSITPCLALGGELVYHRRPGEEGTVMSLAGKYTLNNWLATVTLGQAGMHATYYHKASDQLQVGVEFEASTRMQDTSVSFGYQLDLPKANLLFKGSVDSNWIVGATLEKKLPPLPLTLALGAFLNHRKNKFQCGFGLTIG
Sequence of UniProt P28161 (P28161 whole entry): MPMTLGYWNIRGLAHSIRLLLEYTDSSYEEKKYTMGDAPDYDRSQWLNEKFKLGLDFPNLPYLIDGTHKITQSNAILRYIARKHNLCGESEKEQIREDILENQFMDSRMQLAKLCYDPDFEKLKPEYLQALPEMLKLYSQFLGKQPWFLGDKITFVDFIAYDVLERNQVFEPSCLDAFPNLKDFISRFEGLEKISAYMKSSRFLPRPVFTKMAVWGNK
Sequence of UniProt P16949 (P16949 whole entry): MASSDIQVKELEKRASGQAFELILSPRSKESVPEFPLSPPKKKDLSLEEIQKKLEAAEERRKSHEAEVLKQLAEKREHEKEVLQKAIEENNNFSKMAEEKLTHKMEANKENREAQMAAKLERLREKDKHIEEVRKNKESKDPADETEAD
Sequence of UniProt P05114 (P05114 whole entry): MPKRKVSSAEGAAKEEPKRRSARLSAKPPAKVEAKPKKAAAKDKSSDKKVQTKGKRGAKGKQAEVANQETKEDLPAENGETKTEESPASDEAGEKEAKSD
Sequence of UniProt O75531 (O75531 whole entry): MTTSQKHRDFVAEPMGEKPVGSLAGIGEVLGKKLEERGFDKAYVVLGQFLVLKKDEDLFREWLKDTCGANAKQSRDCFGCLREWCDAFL

Target	NP40-soluble protein abundance (concentration: 0.1mM)	NP40-soluble protein abundance (concentration: 0.5mM)	NP40-soluble protein abundance (concentration: 1mM)	NP40-soluble protein abundance (concentration: 2mM)	NP40-soluble protein abundance (concentration: 4mM)	NP40-soluble protein abundance (concentration: 6mM)	NP40-soluble protein abundance (concentration: 8mM)	NP40-soluble protein abundance (concentration: 10mM)
P39880-3|Q13948|Q13948-2|P39880 (UniProt Q13948+P39880)	0.948 ± 0.035	0.948 ± 0.058	1.01 ± 0.049	0.978 ± 0.063	1.01 ± 0.054	0.997 ± 0.052	1.03 ± 0.024	1.05 ± 0.063
UniProt O75143|O75143-2|O75143-5	0.993 ± 0.038	0.996 ± 0.042	1.01 ± 0.065	1.02 ± 0.081	0.967 ± 0.024	0.959 ± 0.088	0.937 ± 0.058	0.947 ± 0.041
BANF1 (UniProt O75531)	1.42 ± 0.34	2.98 ± 1.1	5.2 ± 3	5.54 ± 3.3	5.21 ± 3.3	5.08 ± 3	4.35 ± 2	5.71 ± 3.2
RAD21 (UniProt O60216)	0.975 ± 0.037	0.991 ± 0.03	1.06 ± 0.023	1.07 ± 0.044	1.09 ± 0.028	1.07 ± 0.038	1.11 ± 0.062	1.12 ± 0.092
UniProt O75822|O75822-2	0.856 ± 0.038	0.825 ± 0.074	0.908 ± 0.09	0.954 ± 0.098	1.07 ± 0.17	1.32 ± 0.22	1.4 ± 0.3	1.77 ± 0.39
EIF2S3 (UniProt P41091)	1.02 ± 0.024	1.05 ± 0.045	0.967 ± 0.015	0.98 ± 0.071	0.981 ± 0.04	0.995 ± 0.038	0.956 ± 0.025	0.931 ± 0.065
UniProt O15042|O15042-2|E7ET15	1 ± 0.011	1.08 ± 0.013	1.15 ± 0.05	1.18 ± 0.094	1.24 ± 0.13	1.32 ± 0.14	1.4 ± 0.22	1.37 ± 0.23
XPO1 (UniProt O14980)	1.01 ± 0.027	1.02 ± 0.033	0.936 ± 0.022	0.926 ± 0.072	0.916 ± 0.054	0.918 ± 0.033	0.882 ± 0.023	0.848 ± 0.044
K7EQW8|P67936|K7ERG3 (UniProt P67936)	0.803 ± 0.15	0.716 ± 0.089	1.39 ± 0.5	1.19 ± 0.29	1.27 ± 0.27	1.27 ± 0.21	1.15 ± 0.34	1.83 ± 0.49
UniProt P28907	0.92 ± 0.058	0.876 ± 0.075	0.927 ± 0.063	0.902 ± 0.091	0.891 ± 0.088	0.925 ± 0.088	0.895 ± 0.1	0.894 ± 0.058
UniProt P13051|P13051-2	0.9724 ± 0.0086	0.946 ± 0.019	0.944 ± 0.073	0.91 ± 0.062	0.886 ± 0.075	0.892 ± 0.07	0.893 ± 0.036	0.863 ± 0.1
UniProt P35606|P35606-2	1.04 ± 0.075	1.07 ± 0.11	0.994 ± 0.089	1.04 ± 0.12	1.04 ± 0.12	1.03 ± 0.12	1.01 ± 0.097	0.984 ± 0.087
HMGN1 (UniProt P05114)	1.26 ± 0.29	1.29 ± 0.33	1.39 ± 0.48	1.52 ± 0.48	1.34 ± 0.34	1.83 ± 0.67	1.66 ± 0.36	1.8 ± 0.33
STMN1 (UniProt P16949)	0.911 ± 0.0092	0.899 ± 0.048	0.994 ± 0.014	0.909 ± 0.042	0.85 ± 0.069	0.935 ± 0.1	0.971 ± 0.089	0.995 ± 0.041
IGFBP2 (UniProt P18065)	0.9 ± 0.042	0.884 ± 0.053	0.983 ± 0.035	0.997 ± 0.043	0.995 ± 0.028	0.934 ± 0.062	1.02 ± 0.054	1.05 ± 0.087
UniProt P26368|P26368-2	1.21 ± 0.06	1.64 ± 0.23	1.67 ± 0.25	1.69 ± 0.25	1.7 ± 0.29	1.75 ± 0.25	1.73 ± 0.29	1.71 ± 0.26
J3KPS0|Q9NXW2|Q9NXW2-2 (UniProt Q9NXW2)	1.01 ± 0.065	0.995 ± 0.088	0.984 ± 0.083	0.935 ± 0.064	0.913 ± 0.066	0.918 ± 0.1	0.967 ± 0.082	0.925 ± 0.063
HIST1H1E (UniProt P10412)	1.02 ± 0.12	1.05 ± 0.1	1.13 ± 0.15	1.24 ± 0.11	1.26 ± 0.055	1.38 ± 0.064	1.28 ± 0.18	2.05 ± 0.41
TOMM40 (UniProt O96008)	1.01 ± 0.045	1.04 ± 0.031	0.953 ± 0.041	0.967 ± 0.018	0.946 ± 0.043	0.936 ± 0.037	0.939 ± 0.077	0.905 ± 0.061

Target	NP40-soluble protein abundance (concentration: 0.1mM)	NP40-soluble protein abundance (concentration: 0.5mM)	NP40-soluble protein abundance (concentration: 1mM)	NP40-soluble protein abundance (concentration: 2mM)	NP40-soluble protein abundance (concentration: 4mM)	NP40-soluble protein abundance (concentration: 6mM)	NP40-soluble protein abundance (concentration: 8mM)	NP40-soluble protein abundance (concentration: 10mM)
MCM2 (UniProt P49736)	1.01 ± 0.052	1.07 ± 0.071	0.975 ± 0.074	0.985 ± 0.099	0.974 ± 0.1	0.983 ± 0.1	0.944 ± 0.083	0.929 ± 0.074
UniProt O95793|O95793-2	0.997 ± 0.045	1.02 ± 0.044	1.1 ± 0.079	1.18 ± 0.076	1.33 ± 0.11	1.42 ± 0.13	1.54 ± 0.2	1.82 ± 0.31
ANXA5 (UniProt P08758)	0.882 ± 0.07	0.908 ± 0.054	0.878 ± 0.077	0.854 ± 0.076	0.819 ± 0.073	0.843 ± 0.089	0.794 ± 0.081	0.809 ± 0.085
ESD (UniProt P10768)	0.959 ± 0.015	0.958 ± 0.032	0.924 ± 0.032	0.876 ± 0.025	0.882 ± 0.034	0.897 ± 0.04	0.875 ± 0.044	0.839 ± 0.059
GSTM2 (UniProt P28161)	1.03 ± 0.058	0.947 ± 0.051	1 ± 0.1	0.976 ± 0.085	0.956 ± 0.1	0.932 ± 0.11	0.886 ± 0.091	0.899 ± 0.12
UniProt P09564	1.03 ± 0.2	0.908 ± 0.048	1.09 ± 0.19	0.942 ± 0.15	1.02 ± 0.13	0.977 ± 0.15	1 ± 0.17	0.932 ± 0.14
EEF1E1 (UniProt O43324)	1.05 ± 0.28	0.987 ± 0.27	1.24 ± 0.41	1.43 ± 0.46	1.41 ± 0.44	1.39 ± 0.45	1.22 ± 0.39	1.31 ± 0.55
DNAJC8 (UniProt O75937)	0.838 ± 0.14	0.801 ± 0.056	1.1 ± 0.17	1.09 ± 0.056	1.08 ± 0.14	1.14 ± 0.12	1.05 ± 0.21	1.3 ± 0.25
UniProt O96028|O96028-3|O96028-5	1.04 ± 0.032	1.06 ± 0.049	1.19 ± 0.027	1.26 ± 0.027	1.44 ± 0.053	1.49 ± 0.047	1.59 ± 0.067	1.69 ± 0.062
GLRX3 (UniProt O76003)	0.92 ± 0.052	0.946 ± 0.058	0.934 ± 0.068	0.882 ± 0.088	0.864 ± 0.075	0.885 ± 0.085	0.885 ± 0.035	0.871 ± 0.081
IGHMBP2 (UniProt P38935)	1.07 ± 0.072	1.09 ± 0.1	1.14 ± 0.099	1.26 ± 0.17	1.44 ± 0.26	1.6 ± 0.27	1.7 ± 0.43	1.92 ± 0.48
P0DN76|Q01081|Q01081-2 (UniProt Q01081+P0DN76)	1.23 ± 0.074	1.61 ± 0.28	1.64 ± 0.32	1.67 ± 0.32	1.71 ± 0.36	1.78 ± 0.4	1.79 ± 0.45	1.76 ± 0.38
K7EIY1|Q9Y421 (UniProt Q9Y421)	1.045 ± 0.0048	0.987 ± 0.15	1.07 ± 0.11	1.14 ± 0.14	1.25 ± 0.12	1.21 ± 0.2	1.24 ± 0.11	1.37 ± 0.088
UniProt O75554|O75554-2	1.01 ± 0.045	1.07 ± 0.1	1.08 ± 0.083	1.05 ± 0.12	1.04 ± 0.059	1.09 ± 0.12	1.12 ± 0.072	1.06 ± 0.034
PSMB4 (UniProt P28070)	0.926 ± 0.12	1.01 ± 0.11	0.939 ± 0.11	1.04 ± 0.14	1.05 ± 0.21	1.03 ± 0.22	0.945 ± 0.14	0.976 ± 0.14
PPIF (UniProt P30405)	0.881 ± 0.08	0.902 ± 0.067	0.863 ± 0.064	0.876 ± 0.078	0.853 ± 0.091	0.868 ± 0.087	0.836 ± 0.11	0.887 ± 0.079
M0R2U2|P22087 (UniProt P22087)	1.02 ± 0.054	1.03 ± 0.032	1.08 ± 0.068	1.21 ± 0.056	1.52 ± 0.068	1.77 ± 0.082	2.13 ± 0.11	2.47 ± 0.083
UniProt O75170|O75170-2|O75170-3|O75170-4|O75170-5	1 ± 0.15	0.979 ± 0.059	1.03 ± 0.12	1 ± 0.043	0.973 ± 0.071	0.992 ± 0.056	0.963 ± 0.065	1.05 ± 0.075
J3KQL8|Q9BQE5 (UniProt Q9BQE5)	0.987 ± 0.019	1.01 ± 0.041	0.984 ± 0.054	0.956 ± 0.058	0.917 ± 0.044	0.982 ± 0.05	0.957 ± 0.045	0.928 ± 0.051
